Here are results for 27 compounds from PubChem BioAssay.

This test is described as follows: resazurin metabolic signal in HepG2 cells – cell-based, resazurin fluorescence, 24 h, PK04 Diversity Set, profiling panel (AID 1172). Also: test concentration not given here. The following applies: HepG2 viability, higher = more signal. (In general: Resazurin is reduced to fluorescent resorufin, in cell work by metabolically active cells.)
On to `C#CCNC(=O)[C@H](Cc1ccccc1)NC(=O)[C@@H](N=[N+]=[N-])C(C)C`, for which the z-score was found to be 0.664. With `C[C@H]1C2=C3C(CC[C@H]4C(OCc5ccc(F)cc5C(F)(F)F)OC[C@](C)([C@@H]34)N(C(=O)OC(C)(C)C)C2)C2COC(=O)OCC21` (some centres not stated) the figure was -1.33. With `CC(C)(C)OC(=O)CC[C@]1(C(=O)N2CCOCC2)N=C(c2ccc(OCCCO)cc2)O[C@H]1c1ccccc1` the figure was -0.149. With `COc1ccc([Si](C)(C)[C@H]2[C@H](CCn3cc([C@H](O)c4ccccc4)nn3)O[C@@]3(C(=O)N(Cc4cccc(N5C(=O)c6cccc7cccc5c67)c4)c4ccccc43)[C@@H]2C)cc1` the figure was -0.717. As for `C=C(C(=O)CC[C@H](OC(=O)c1cccnc1)c1ccc(CO)o1)C(C)C`, the z-score is -0.499. With `C=CC1c2cc(O)c(OC)cc2CCN1Cc1sc2ccccc2c1Cl` (configuration not stated) the figure was -0.62. The value for `CC(C)(C)OC(=O)CC[C@@]1(C(=O)O)N=C(c2ccc(OCCCO)cc2)O[C@@H]1c1ccccc1CN=[N+]=[N-]` was 0.911; that for `CC=CC(O)C1C=CC2C(=O)N(C)C(=O)C2N1N1CCCCC1` (configuration not stated) was -0.245; that for `CO[C@H]1O[C@H](CO)[C@@H](OC(=O)Nc2ccccc2-c2ccccc2)[C@H](OC(=O)Nc2ccc3c(c2)OCO3)[C@@H]1OC(=O)Nc1ccc2c(c1)OCO2` was -1.18. The value for `O=C1NCC(=O)N2[C@@H]1C[C@@H](C(=O)O)[C@H]2c1ccc(O)cc1` was 0.153. As to `C[C@@H](OCc1ccccc1)C1NC(=O)[C@@]23C(=O)N[C@@H](Cc4ccccc4)C2[C@H](C)[C@@]2(C)O[C@H]2C3/C=C/C/C=C\CNC(=O)CNC1=O` (some centres not stated), the z-score was -0.816. The compound `CCOC(=O)[C@H]1C/C=C/C[C@H](C(=O)OCC)C(=O)O[C@H]2[C@@H](OC)O[C@H](CO)[C@@H](OC(=O)CCc3ccccc3)[C@@H]2OC1=O` displayed a z-score of -0.144.

The compound `C=C(CCCC)/C(=C/C[C@@H](OC(C)=O)c1ccc(CO)o1)c1cc(C(=O)OC)ccc1OC` showed a z-score of -0.345. The value for `C=CCOC(=O)[C@@H]1[C@H]2C(=O)O[C@H](c3ccccc3)[C@H](c3ccccc3)N2[C@H](c2ccc(OCCOC(=O)[C@H]3C[C@H]4C(=O)N[C@@H](CCCC[N+](C)(C)C)C(=O)N4[C@H]3c3ccc(O)cc3)cc2)[C@@]12C(=O)Nc1ccc(I)cc12` was -0.792; that for `COC1(C)CN(Cc2ccccc2Br)[C@H](/C=C/c2ccccc2)[C@H](Cc2ccccc2)O1` (some centres not stated) was 1.1; that for `C=CCN1C(=O)[C@]2(CC=C)N=C(c3ccc(OCCCO)cc3)O[C@@H]2c2ccccc21` was -0.956. The value for `CCCC=C(CCC)[C@@H](NP(=O)(c1ccccc1)c1ccccc1)c1ccc(C(F)(F)F)cc1` was 1.02. With `CC(C)N1C(=O)[C@@]2(c3ccc([N+](=O)[O-])cc3)CC(=O)N(C3CCCCC3)[C@@H]2c2ccc(CO)cc21` the figure was 1.86; with `CON(C)C(=O)C=C1C[C@@H](c2cccc(Cl)c2)O[C@@H](c2cccc(Cl)c2)O1`, 0.485; with `[N-]=[N+]=NCc1ccccc1C[C@@]1(C(N)=O)N=C(c2ccc(OCCCO)cc2)O[C@@H]1c1ccccc1CN=[N+]=[N-]`, 0.717.

Compound `O=C(O)[C@H]1C[C@H]2C(=O)N3CCC[C@H]3C(=O)N2[C@H]1c1cccc(OCCO)c1` registered a z-score of 1.32. Compound `C=C(CCCC)C(=O)CC[C@@H](OC(=O)c1ccccc1-c1ccccc1C(=O)O)c1cccc(OCCO)c1` returned a z-score of -0.269. With `[N-]=[N+]=NCc1ccccc1C[C@]1(C(=O)NCC(O)CO)N=C(c2ccc(OCCCO)cc2)O[C@H]1c1ccccc1CN=[N+]=[N-]` (some centres not stated) the figure was -0.459; with `C=CCNC(=O)[C@@H]1[C@H]2C(=O)O[C@H](c3ccccc3)[C@H](c3ccccc3)N2[C@H](c2ccc(OCCO)cc2)[C@@]12C(=O)N(C(=O)OCCOC)c1ccc(C#CC3=CCCCC3)cc12`, -0.344; with `O=C1OCCC=C[C@H]2OC34C=CCN(c5ccc(Cl)cc5)C(=O)[C@H]3N(CCCCCO)C(=O)[C@@H]4C12` (some centres not stated), 1.25. The value for `COc1c(C)cc(-c2cc3c(c(-c4ccccc4)n2)[Si](C(C)C)(C(C)C)OC3)cc1C` was 0.0316; that for `CCCCN1CC=CC23O[C@@H]4/C=C\CCC(C)OC(=O)C4[C@H]2C(=O)N(CCCCCCO)[C@@H]3C1=O` (some centres not stated) was 0.634.
